# Test results reported in PubChem BioAssay (NCATS).
# “And” between values parts separate entries of the source, which are not always exact repeats. Equal values may be shown once. Results filed as inconclusive are left out. A call without a number means that no potency is given here. The source made the active and inactive calls. The call rests on the fitted dose curve; in most records, active means well fitted curve in the direction sought with a large enough effect; inconclusive means small, poorly fitted or top-dose-only effect, or another doubt; inactive means no such curve, though single readings can be large; an effect the other way counts as inactive or inconclusive.
# Assays:
# [1] = qHTS of pediatric cancer cell lines to identify multiple opportunities for drug repurposing: Primary screen for Rh30 cells (AID 1347107); further: nearly all actives have a fitted effect of over 75% in size
# Summary of the method: (§1)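 Cells (500-1,000/well) rested 5 h, then received compounds for 48 h; metabolically active cells were measured by CellTiter-Glo luminescence. Final concentrations spanned up to 46 µM (MIPE, 11-point) or 0.59 nM-46 µM (NPC, 8-point) in primary screens, 11-point in follow-ups.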
# [2] = qHTS of pediatric cancer cell lines to identify multiple opportunities for drug repurposing: Confirmatory screen for A673 cells (AID 1347110);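 further: cells exposed to compound for 48 h before the viability read; nearly all actives have a fitted effect of over 65% in size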
# Summary of the method: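 Forty-eight-hour viability assay. Follow-up compounds ran at 11-point dilutions; positive control bortezomib at 2.3 uM final, neutral control DMSO.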
# [3] = qHTS of pediatric cancer cell lines to identify multiple opportunities for drug repurposing: Confirmatory screen for BT-12 cells (AID 1347112);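 further: viability read after 48 h of compound exposure; nearly all actives have a fitted effect of over 55% in size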
# Summary of the method: as §1
# [4] = qHTS of pediatric cancer cell lines to identify multiple opportunities for drug repurposing: Confirmatory screen for LAN-5 cells (AID 1347113); further: nearly all actives have a fitted effect of over 65% in size
# Summary of the method: as §1
# [5] = qHTS of pediatric cancer cell lines to identify multiple opportunities for drug repurposing: Confirmatory screen for DAOY cells (AID 1347114); further: nearly all actives have a fitted effect of over 65% in size
# Summary of the method: (§2)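 Viability measured as metabolically active cells via CellTiter-Glo luminescence following 48 hours of compound exposure, 11-point dilutions in confirmatory testing. 500-1,000 cells/well plated 5 hours before dosing; controls were DMSO and 2.3 µM bortezomib.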
# [6] = qHTS of pediatric cancer cell lines to identify multiple opportunities for drug repurposing: Confirmatory screen for NB-EBc1 cells (AID 1347115);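 further: cells exposed to compound for 48 h before the viability read; nearly all actives have a fitted effect of over 45% in size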
# Summary of the method: as §1
# [7] = qHTS of pediatric cancer cell lines to identify multiple opportunities for drug repurposing: Confirmatory screen for SJ-GBM2 cells (AID 1347116); further: nearly all actives have a fitted effect of over 60% in size
# Summary of the method: as §2
# [8] = qHTS of pediatric cancer cell lines to identify multiple opportunities for drug repurposing: Primary screen for Rh41 cells (AID 1347108); further: nearly all actives have a fitted effect of over 70% in size
# Summary of the method: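 Cells seeded at 500-1,000 cells/well in growth media, rested 5 hours at 37 degrees C, 5% CO2, then dosed; MIPE compounds at 11-point (from 0.78 nM) and NPC at 8-point (from 0.59 nM) final concentrations. Viability by CellTiter-Glo luminescence after 48 hours.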
# [9] = qHTS of pediatric cancer cell lines to identify multiple opportunities for drug repurposing: Confirmatory screen for NB1643 cells (AID 1347109); further: nearly all actives have a fitted effect of over 45% in size
# Summary of the method: as §1
# Potency means the concentration at half of the fitted maximal effect.
structure (smiles),measurement,setting,value
CC(C=CC1=C(C)CCCC1(C)C)=CC=CC(C)=CC(=O)O,Potency,[1],inactive
same,Potency,[2],inactive
same,Potency,[3],inactive
same,Potency,[4],inactive
same,Potency,[5],inactive
same,Potency,[6],inactive
same,Potency,[7],inactive
CO[C@@H]1[C@H](N(C)C(=O)c2ccccc2)C[C@H]2O[C@]1(C)n1c3ccccc3c3c4c(c5c6ccccc6n2c5c31)C(=O)NC4,Potency,[1],inactive
same,Potency,[8],inactive
same,Potency,[9],3.29 µM (active)
same,Potency,[2],inactive
same,Potency,[5],inactive
O=C(c1cc(Cc2n[nH]c(=O)c3ccccc23)ccc1F)N1CCN(C(=O)C2CC2)CC1,Potency,[9],inactive
same,Potency,[2],0.104 µM (active)
same,Potency,[3],18.5 µM (active)
same,Potency,[6],inactive
same,Potency,[7],inactive
O=C(NOC[C@H](O)CO)c1ccc(F)c(F)c1Nc1ccc(I)cc1F,Potency,[9],inactive
same,Potency,[2],inactive
same,Potency,[5],inactive
same,Potency,[7],inactive
COc1cccc2cc(-c3nc(C4CCC(C(=O)O)CC4)n4ncnc(N)c34)[nH]c12 (centres undefined),Potency,[1],inactive
same,Potency,[9],inactive
same,Potency,[6],inactive
C[C@]12CCC(=O)C=C1CC[C@@H]1[C@@H]2[C@@H](O)C[C@@]2(C)[C@H]1CC[C@]2(O)C(=O)CO,Potency,[1],inactive
same,Potency,[8],inactive
CN1CCN(CCCN2c3ccccc3Sc3ccc(C(F)(F)F)cc32)CC1,Potency,[1],inactive
same,Potency,[8],inactive
same,Potency,[9],23.3 µM (active)
same,Potency,[2],26.1 µM (active)
same,Potency,[3],23.3 µM (active)
same,Potency,[5],18.5 µM (active)
OCCC#Cc1nc(-c2ccc(F)cc2)c(-c2ccncc2)n1CCCc1ccccc1,Potency,[8],18.7 µM (active)
Oc1cccc(-c2nc(N3CCOCC3)c3oc4ncccc4c3n2)c1,Potency,[1],13.6 µM (active)
same,Potency,[8],0.382 µM (active)
same,Potency,[9],2.4 µM (active)
same,Potency,[2],1.85 µM (active)
same,Potency,[4],0.537 µM (active)
same,Potency,[6],13.5 µM (active)
same,Potency,[7],2.93 µM (active)
CS(=O)(=O)c1ccc(C(=O)Nc2ccc(Cl)c(-c3ccccn3)c2)c(Cl)c1,Potency,[1],inactive
same,Potency,[2],inactive
same,Potency,[3],inactive
same,Potency,[4],inactive
same,Potency,[5],inactive
same,Potency,[6],inactive
same,Potency,[7],inactive
Cc1cc2c(C(C)C)c(O)c(O)c(C=O)c2c(O)c1-c1c(C)cc2c(C(C)C)c(O)c(O)c(C=O)c2c1O,Potency,[8],16.8 µM (active) and 18.7 µM (active)
COc1ccc(COc2cc3oc(=O)c4cc(C(C)O)ccc4c3cc2OC)cc1 (centres undefined),Potency,[8],18.7 µM (active)
